Records with an inconclusive call do not appear. Activity calls are given as the source filed them.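 How the source made its calls, unless noted: active means efflux inhibition above 0.42, the validation set average plus 4 SD; inconclusive means no clear call, values can overlap the other calls; inactive means the rest.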

Experiment [1] can be described thus: yeast TOR pathway RPL19A-GFP modulators, primary screen, cell-based, S. cerevisiae, multiplex flow cytometry (AID 1862; in the data active means percent of DMSO control GFP below about 86%;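 further: lower values mimic rapamycin by blocking the RPL19A rise seen in DMSO cells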). The settings on record: S. cerevisiae RPL19A-GFP strain, flow cytometry fluorescence, 3 h; at 10 µM; stronger effect = lower value. (In general: Flow cytometry measures light scatter and fluorescence of single cells or particles in a stream.)
Experiment [2] in a line: modulators of MEP2-GFP levels in yeast, primary screen, S. cerevisiae, multiplex flow cytometry (AID 1867;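 active means GFP response, as percent of the DMSO control, above the screen-wide mean plus 3 SD, about 139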;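 further: median GFP channel fluorescence of barcode-gated MEP2-GFP cells measured by flow cytometry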). The settings on record: S. cerevisiae MEP2-GFP strain, 3 h, at 10 µM, stronger effect = higher value, 100% means same as DMSO wells.
A short description of experiment [3]: modulators of CIT2-GFP expression in yeast, primary screen, S. cerevisiae, GFP fusion, multiplex flow cytometry (AID 1870;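 active means percent response above a set limit, the screen-wide mean plus 3 SD, cut at about 130% in these data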;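 further: barcoded CIT2-GFP strain pooled with four other GFP strains with rapamycin as positive control; median GFP fluorescence per well over plate mean of DMSO wells so 100% = DMSO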). The settings on record: 3 h, at 10 µM, stronger effect = higher value.
Experiment [4] is described as follows: modulators of LAP4-GFP expression in yeast, primary screen, S. cerevisiae, multiplex flow cytometry (AID 1873;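 active means GFP signal, as percent of the solvent control, above the screen mean plus 3 SD, about 149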). The settings on record: 3 h, at 10 µM, stronger effect = higher value.
Experiment [5] can be described thus: modulators of AGP1-GFP expression in yeast TOR pathway, primary screen, cell-based, multiplex flow cytometry, S. cerevisiae (AID 1887;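 active means GFP signal above the screen-wide mean plus 3 SD, that is over about 124.5% of the solvent control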;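 further: AGP1-GFP fusion strain of S. cerevisiae within a five-strain barcoded multiplex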). The settings on record: 3 h, at 10 µM, stronger effect = higher value.
The nature of experiment [6]: inhibitors of CD8+ T cell-vesicle binding, pilot screen, LFA-1/ICAM-1 modulator project, MLPCN validation set, flow cytometry (AID 2523;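 active means response below a set limit, under 55% cells CD8-positive and vesicle-bound, and CD8 cells' 90th-percentile brightness under 279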;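 on vesicle binding response: mean PE anti-B7-1 fluorescence of CD8+ cells relative to row control; 100% = QL9-loaded vesicles with DMSO vehicle in the same plate row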). The settings on record: 2C mouse CD8+ T cells, at 7 µM, stronger effect = lower value; double positive events: measured here: CD8+/vesicle+ event percentage.
Experiment [7] addresses Integrin beta-1 (Homo sapiens) + Integrin alpha-4 (Homo sapiens) (UniProt P13612+P05556). Kind of experiment: inhibition of HUTS-21 binding to VLA-4, pilot screen, VLA-4 allosteric modulator project, U937 cells, HUTS-21 mAb, flow cytometry, validation set (AID 2674;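 active means inhibition above 50%, about 3 SD of the validation set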;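 further: antibody binding induced by the VLA-4 ligand LDV present at three times its Kd; 0% = LDV ligand with antibody and no compound and 100% = antibody without LDV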). The settings on record: HUTS-21 LIBS mAb binding, at 6.7 µM, stronger effect = higher value, binding induced by LDV ligand.

Experiment [8] can be described thus: superoxide lowering in aged yeast cells, pilot screen, validation compound set (AID 2706;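 active means superoxide response below 65% of plate, a cut near 3 SD across the whole screen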;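 further: yeast exposed to compound for one week at 30 degrees C before staining; 100% = mean of all compound wells on the same plate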). The settings on record: S. cerevisiae aging, superoxide DHE fluorescence; at 10 µM; stronger effect = lower value.
The target of experiment [9] is Beta-adrenergic receptor kinase 1 (Homo sapiens) (UniProt P25098). Kind of experiment: GRK2 binders displacing RNA aptamer, biochemical, validation, human GRK2, bead flow cytometry (AID 488806;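 active means aptamer binding inhibition above 30%, about 3 SD of noise from non-fluorescent compounds; inactive means inhibition at or below 30%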). The settings on record: bead-bound GRK2, FAM-aptamer displacement, at 10 µM, stronger effect = higher value.
Experiment [10] concerns the target Beta-2 adrenergic receptor (Homo sapiens) (UniProt P07550). The experiment can be described thus: beta2AR agonists driving receptor internalization, pilot screen, cell-based, FAP fluorogen, flow cytometry, validation set (AID 504459;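 active means percent response above 42, roughly 3 SD of non-fluorescent test compounds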;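 further: agonist-driven loss of surface beta2AR via internalization measured by FAP dye flow cytometry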). The settings on record: Am2.2-beta2AR cells, FAP surface receptor flow cytometry; at 10 µM; stronger effect = higher value.
The target in experiment [11] is AP-2 complex subunit beta (Homo sapiens) (UniProt P63010). Kind of experiment: inhibitors of arrestin peptide binding to AP2, pilot screen, biochemical, validation set, GST-AP2 beads, flow cytometry (AID 504541;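 active means inhibition above 54%, about 3 SD of non-fluorescent compounds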;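 further: AP2 carries R879A mutation and is captured from E. coli lysate; bead-bound FITC arrestin peptide fluorescence measuring arrestin peptide binding to AP2; 0% = DMSO wells and 100% = excess unlabeled arrestin peptide control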). The settings on record: FITC arrestin peptide, at 10 µM, stronger effect = higher value, AP2 beta2 appendage fragment, R879A mutant.
Experiment [12] is described as follows: yeast V-ATPase proton transport modulators, S. cerevisiae, pHLuorin, HTS validation (AID 504600; in the data active means response above about 15%;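 further: plate controls were DMSO for no effect and reference compound for full effect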). The settings on record: S. cerevisiae pHLuorin cytosolic pH, at 10 µM, stronger effect = higher value.
In experiment [13] the test system is anti-desmoglein-3 scFv antibody binding to human DSG3. Kind of experiment: inhibitors of anti-DSG3 scFv binding to DSG3, pilot screen, biochemical, validation compound set, bead-based, flow cytometry (AID 588368;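 active means binding below the plate cutoff, the plate median minus 3 SD, with a reading above zero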;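 further: signal is the median channel fluorescence of bead-bound GFP antibody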). The settings on record: Protein G beads, DSG3-Fc, scFv-GFP binding, at 10 µM, stronger effect = lower value.
A short description of experiment [14]: inhibitors of fungal efflux pumps CDR1, CDR2, MDR1, pilot screen, validation compound set, multiplex, phenotypic (AID 588506).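 Further: Nile Red retained in cells so higher fluorescence means more efflux inhibition; 0 = negative control wells and 1 = enniatin B 25 µM full block.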 The settings on record: S. cerevisiae pump-expressing triplex, Nile Red efflux flow cytometry; at 10 µM; stronger effect = higher value; the pumps come from Candida albicans.
The target of experiment [15] is ATP-binding cassette sub-family B member 6 (Homo sapiens) (UniProt Q9NP58). The experiment can be described thus: ABCB6 transporter inhibitors, pilot screen, K562-ABCB6 cells, flow cytometry, validation set (AID 588550;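 active means inhibition above the screen-wide mean plus 3 SD, about 51%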;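 further: 0% = DMSO wells and 100% = benzethonium chloride 70 µM positive control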). The settings on record: K562-ABCB6 porphyrin accumulation, 1 h, at 10 µM, stronger effect = higher value.
A short description of experiment [16]: promoters of myeloid differentiation in arrested cells, primary screen, cell-based, GFP/MAC1 double positive, flow cytometry, validation set (AID 588685;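 active means differentiation response of at least 50%, scaled between solvent and reference control, from cells with both markers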;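 further: compound exposure lasts four days before antibody staining and flow analysis; 0% = DMSO wells and 100% = 5 µM fulvestrant positive control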). The settings on record: ER-HoxA9 marrow cells, stronger effect = higher value, normalized: vehicle 0, fulvestrant 100.

ATP-binding cassette sub-family B member 6 (Homo sapiens), sequence (Q9NP58 whole entry, looked up): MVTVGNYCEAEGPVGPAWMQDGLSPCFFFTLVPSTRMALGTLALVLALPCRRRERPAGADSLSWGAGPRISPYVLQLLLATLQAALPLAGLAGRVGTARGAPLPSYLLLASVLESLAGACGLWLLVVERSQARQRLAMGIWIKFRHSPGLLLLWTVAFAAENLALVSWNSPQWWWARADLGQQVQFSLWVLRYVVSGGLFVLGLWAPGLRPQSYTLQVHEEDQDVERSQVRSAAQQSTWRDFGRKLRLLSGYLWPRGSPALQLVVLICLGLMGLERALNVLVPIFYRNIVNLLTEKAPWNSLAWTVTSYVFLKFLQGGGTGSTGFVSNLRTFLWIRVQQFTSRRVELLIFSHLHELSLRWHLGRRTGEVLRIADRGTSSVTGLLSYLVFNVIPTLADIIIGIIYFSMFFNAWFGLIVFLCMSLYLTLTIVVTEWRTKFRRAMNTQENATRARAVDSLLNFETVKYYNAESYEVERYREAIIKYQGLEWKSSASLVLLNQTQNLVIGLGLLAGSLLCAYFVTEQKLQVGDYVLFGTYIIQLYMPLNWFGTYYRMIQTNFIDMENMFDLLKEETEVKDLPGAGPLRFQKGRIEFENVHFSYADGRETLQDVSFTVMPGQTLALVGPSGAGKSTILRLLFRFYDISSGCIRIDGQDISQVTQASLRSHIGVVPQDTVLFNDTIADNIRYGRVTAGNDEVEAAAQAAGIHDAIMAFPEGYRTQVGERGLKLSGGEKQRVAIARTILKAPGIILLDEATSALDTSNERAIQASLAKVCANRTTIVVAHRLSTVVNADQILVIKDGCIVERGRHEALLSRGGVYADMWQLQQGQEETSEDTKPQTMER
Beta-adrenergic receptor kinase 1 (Homo sapiens), sequence (P25098 whole entry, looked up): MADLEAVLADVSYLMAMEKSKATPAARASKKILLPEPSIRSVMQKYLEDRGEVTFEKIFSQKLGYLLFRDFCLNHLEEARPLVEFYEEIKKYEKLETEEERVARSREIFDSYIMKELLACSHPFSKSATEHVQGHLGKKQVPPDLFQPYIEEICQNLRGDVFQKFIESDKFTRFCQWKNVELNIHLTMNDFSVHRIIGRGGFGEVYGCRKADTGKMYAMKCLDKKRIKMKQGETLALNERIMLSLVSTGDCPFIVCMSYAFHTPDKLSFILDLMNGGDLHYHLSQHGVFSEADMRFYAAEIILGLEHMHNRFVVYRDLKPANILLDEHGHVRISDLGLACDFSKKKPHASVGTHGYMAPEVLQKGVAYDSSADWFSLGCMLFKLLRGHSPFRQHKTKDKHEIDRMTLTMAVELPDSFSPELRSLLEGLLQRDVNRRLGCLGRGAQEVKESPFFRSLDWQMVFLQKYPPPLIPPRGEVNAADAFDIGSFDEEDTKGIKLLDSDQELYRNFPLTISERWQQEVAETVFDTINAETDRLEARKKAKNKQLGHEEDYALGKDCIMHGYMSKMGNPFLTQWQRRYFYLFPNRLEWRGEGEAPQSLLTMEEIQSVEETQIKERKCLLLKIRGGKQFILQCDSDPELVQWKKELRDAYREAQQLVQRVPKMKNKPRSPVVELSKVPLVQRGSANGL
AP-2 complex subunit beta (Homo sapiens), sequence (P63010 whole entry, looked up, the tested form may be a part, one chain of several): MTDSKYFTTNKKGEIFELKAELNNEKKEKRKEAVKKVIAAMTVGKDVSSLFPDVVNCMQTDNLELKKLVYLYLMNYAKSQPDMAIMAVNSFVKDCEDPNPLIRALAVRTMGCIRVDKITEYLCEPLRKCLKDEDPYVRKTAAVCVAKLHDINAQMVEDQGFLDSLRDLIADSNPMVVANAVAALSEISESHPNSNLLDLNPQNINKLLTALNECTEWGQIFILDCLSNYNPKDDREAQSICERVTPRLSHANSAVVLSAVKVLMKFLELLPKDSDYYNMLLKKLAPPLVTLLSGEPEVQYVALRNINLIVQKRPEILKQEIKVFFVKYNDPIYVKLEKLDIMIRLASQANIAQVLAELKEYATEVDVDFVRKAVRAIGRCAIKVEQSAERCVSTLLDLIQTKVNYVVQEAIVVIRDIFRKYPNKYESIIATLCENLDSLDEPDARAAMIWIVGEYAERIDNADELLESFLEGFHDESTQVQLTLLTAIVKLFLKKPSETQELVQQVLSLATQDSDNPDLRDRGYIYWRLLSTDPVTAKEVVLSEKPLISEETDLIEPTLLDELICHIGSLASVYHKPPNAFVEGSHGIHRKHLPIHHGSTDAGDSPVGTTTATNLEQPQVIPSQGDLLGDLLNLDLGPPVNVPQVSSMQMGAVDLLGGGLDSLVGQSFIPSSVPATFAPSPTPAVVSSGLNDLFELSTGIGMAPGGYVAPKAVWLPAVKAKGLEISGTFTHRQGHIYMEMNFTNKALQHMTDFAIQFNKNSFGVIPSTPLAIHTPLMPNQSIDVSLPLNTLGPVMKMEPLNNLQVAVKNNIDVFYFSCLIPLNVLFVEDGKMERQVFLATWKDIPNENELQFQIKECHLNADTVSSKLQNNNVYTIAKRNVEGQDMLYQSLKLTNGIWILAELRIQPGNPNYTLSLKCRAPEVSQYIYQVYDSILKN
Integrin beta-1 (Homo sapiens) + Integrin alpha-4 (Homo sapiens), sequence (P05556 whole entry, looked up): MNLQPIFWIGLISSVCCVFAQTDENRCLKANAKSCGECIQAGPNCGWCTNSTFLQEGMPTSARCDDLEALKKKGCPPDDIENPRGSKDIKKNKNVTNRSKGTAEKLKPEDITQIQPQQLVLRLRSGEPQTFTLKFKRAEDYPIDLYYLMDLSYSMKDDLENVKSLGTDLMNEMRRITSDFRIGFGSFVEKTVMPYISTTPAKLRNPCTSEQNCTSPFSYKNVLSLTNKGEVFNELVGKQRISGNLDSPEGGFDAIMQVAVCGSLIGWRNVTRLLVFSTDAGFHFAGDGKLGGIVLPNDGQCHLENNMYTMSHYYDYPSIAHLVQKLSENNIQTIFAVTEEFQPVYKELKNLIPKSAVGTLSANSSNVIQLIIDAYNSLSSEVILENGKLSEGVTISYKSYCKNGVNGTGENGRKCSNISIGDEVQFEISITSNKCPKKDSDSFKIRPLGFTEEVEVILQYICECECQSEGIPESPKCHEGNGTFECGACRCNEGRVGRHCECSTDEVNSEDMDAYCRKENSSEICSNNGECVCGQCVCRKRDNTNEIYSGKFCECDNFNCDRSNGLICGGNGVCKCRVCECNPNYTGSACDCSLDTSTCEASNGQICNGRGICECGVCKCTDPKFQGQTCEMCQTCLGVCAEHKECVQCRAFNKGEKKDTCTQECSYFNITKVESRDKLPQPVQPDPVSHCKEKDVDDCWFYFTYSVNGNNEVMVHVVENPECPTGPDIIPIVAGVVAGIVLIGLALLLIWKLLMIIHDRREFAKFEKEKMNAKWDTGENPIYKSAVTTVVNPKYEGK
Integrin beta-1 (Homo sapiens) + Integrin alpha-4 (Homo sapiens), sequence (P13612 whole entry, looked up): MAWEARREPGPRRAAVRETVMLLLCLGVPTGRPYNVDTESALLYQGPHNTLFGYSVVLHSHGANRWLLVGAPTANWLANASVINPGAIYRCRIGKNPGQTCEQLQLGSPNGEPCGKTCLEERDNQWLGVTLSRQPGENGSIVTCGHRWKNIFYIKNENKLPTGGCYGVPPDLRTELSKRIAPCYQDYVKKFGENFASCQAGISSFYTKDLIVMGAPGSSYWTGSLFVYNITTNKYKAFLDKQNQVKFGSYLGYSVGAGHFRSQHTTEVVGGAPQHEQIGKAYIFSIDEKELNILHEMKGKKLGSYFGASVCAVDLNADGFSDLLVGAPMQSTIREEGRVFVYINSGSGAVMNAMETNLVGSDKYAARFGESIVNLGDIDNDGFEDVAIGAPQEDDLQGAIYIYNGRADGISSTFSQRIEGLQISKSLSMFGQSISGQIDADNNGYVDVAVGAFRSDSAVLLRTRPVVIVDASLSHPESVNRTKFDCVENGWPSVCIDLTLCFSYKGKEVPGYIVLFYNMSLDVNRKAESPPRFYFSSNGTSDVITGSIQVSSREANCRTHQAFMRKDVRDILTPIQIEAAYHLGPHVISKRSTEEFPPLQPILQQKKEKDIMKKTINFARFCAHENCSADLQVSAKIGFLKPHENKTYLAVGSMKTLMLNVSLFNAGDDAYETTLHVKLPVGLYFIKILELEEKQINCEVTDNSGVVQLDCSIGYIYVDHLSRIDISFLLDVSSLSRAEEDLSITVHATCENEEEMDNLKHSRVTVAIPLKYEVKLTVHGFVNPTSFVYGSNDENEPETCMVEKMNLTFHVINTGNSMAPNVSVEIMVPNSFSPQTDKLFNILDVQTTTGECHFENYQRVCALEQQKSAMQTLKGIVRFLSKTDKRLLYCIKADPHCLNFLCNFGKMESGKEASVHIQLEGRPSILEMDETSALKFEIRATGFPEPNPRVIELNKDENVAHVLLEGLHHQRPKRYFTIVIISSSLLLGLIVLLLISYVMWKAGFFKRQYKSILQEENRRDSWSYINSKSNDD
Beta-2 adrenergic receptor (Homo sapiens), sequence (P07550 whole entry, looked up): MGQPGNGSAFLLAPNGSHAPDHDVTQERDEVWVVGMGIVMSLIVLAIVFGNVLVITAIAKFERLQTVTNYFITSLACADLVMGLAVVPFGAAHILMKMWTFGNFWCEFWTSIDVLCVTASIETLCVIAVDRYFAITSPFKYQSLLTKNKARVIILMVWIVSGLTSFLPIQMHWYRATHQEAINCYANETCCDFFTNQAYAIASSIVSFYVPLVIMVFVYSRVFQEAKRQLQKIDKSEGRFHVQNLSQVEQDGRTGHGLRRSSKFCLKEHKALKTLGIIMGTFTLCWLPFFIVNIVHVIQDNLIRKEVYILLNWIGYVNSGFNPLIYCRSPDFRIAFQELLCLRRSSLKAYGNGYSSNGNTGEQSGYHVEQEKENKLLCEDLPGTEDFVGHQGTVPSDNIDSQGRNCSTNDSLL

The term inhibition denotes the change of the read-out against control, counted positive when it falls. Turning to `COC(=O)c1ccc(C(=O)OC)c(NC(=O)C(C)C)c1`, in [1], the percent of DMSO control GFP was 97.8% (inactive). In addition, the results for the GFP response vs DMSO in [2] and in [4] were 102% (inactive) and 138% (inactive), respectively. Also, in [3], the percent response of DMSO control is 102% (inactive). Also, the GFP response, % of DMSO in experiment [5] was 112% (inactive). The same compound had a double positive events in experiment [6] of 63.1%. The vesicle binding response in [6] is 204% (inactive). The inhibition in experiment [7] is -72.7% (inactive); in [11] it was -9.41% (inactive); in experiment [15], -3% (inactive). In addition, the superoxide response (% of plate) in experiment [8] is 100% (inactive). Also, the aptamer binding inhibition in experiment [9] was 0% (inactive). Besides, the response in experiment [10] is -13.3% (inactive); in experiment [12] it was 0.33% (inactive). The binding (% of control) in experiment [13] is 97.1% (inactive). In experiment [14], the efflux inhibition (fraction of control) was 0 (inactive). The differentiation response in [16] is 0.92% (inactive).
`S=C(NCc1ccccc1)NCc1cccc(CNC(=S)NCc2ccccc2)c1`: the percent of DMSO control GFP in [1] was 105% (inactive). The GFP response vs DMSO in [2] was 98.6% (inactive); in experiment [4] it was 108% (inactive). The percent response of DMSO control in experiment [3] is 93.8% (inactive). Moreover, the GFP response, % of DMSO in [5] was 120% (inactive). The same compound had a double positive events in experiment [6] of 62.4%. Besides, the vesicle binding response in [6] was 205% (inactive). Further, the inhibition is 9.1% (inactive) in experiment [7], 2.64% (inactive) in [11] and 2% (inactive) in [15]. In [8], the superoxide response (% of plate) was 81.9% (inactive). For the same compound, in [9], the aptamer binding inhibition is -2% (inactive). The response was -21.3% (inactive) in [10] and -2.61% (inactive) in [12]. Further, in experiment [13], the binding (% of control) was 100% (inactive). Besides, the efflux inhibition (fraction of control) in experiment [14] was 0.33 (inactive). The differentiation response in experiment [16] is 1.91% (inactive).
In the case of `CC(C)(C)C(=O)Nc1cccc(OC(F)(F)C(F)Cl)c1` (stereo not given), the percent of DMSO control GFP in experiment [1] is 105% (inactive). Moreover, the values for the GFP response vs DMSO in experiment [2] and in experiment [4] were 106% (inactive) and 107% (inactive), respectively. Further, in experiment [3], the percent response of DMSO control was 105% (inactive). Further, the GFP response, % of DMSO in experiment [5] is 113% (inactive). Moreover, the double positive events in experiment [6] is 66.2%. The vesicle binding response in experiment [6] was 212% (inactive). The values for the inhibition in experiment [7], in [11] and in [15] were 25.3% (inactive), 8.53% (inactive) and 5% (inactive), respectively. Further, in experiment [8], the superoxide response (% of plate) was 105% (inactive). For the same compound, the aptamer binding inhibition in experiment [9] was 4% (inactive). For the same compound, the response was -32.2% (inactive) in experiment [10] and 18.4% (active) in experiment [12]. Also, the binding (% of control) in experiment [13] is 99.5% (inactive). In addition, the efflux inhibition (fraction of control) in experiment [14] was -0.04 (inactive). For the same compound, the differentiation response in experiment [16] is 11.8% (inactive).
For `CN1CCc2c(n(CC(O)CN(CCO)CCO)c3ccccc23)C1=O` (stereo not given), the percent of DMSO control GFP in experiment [1] is 92.6% (inactive). Besides, the GFP response vs DMSO in experiment [2] was 143% (active); in experiment [4], 82% (inactive). The percent response of DMSO control in experiment [3] is 97.9% (inactive). In experiment [5], the GFP response, % of DMSO is 99.6% (inactive). In [6], this compound returned a double positive events of 52.3%. Also, in experiment [6], the vesicle binding response was 195% (inactive). For the same compound, the inhibition is -9.06% (inactive) in [7], 13.6% (inactive) in [11] and 8% (inactive) in [15]. Moreover, the superoxide response (% of plate) in experiment [8] is 100% (inactive). For the same compound, the aptamer binding inhibition in experiment [9] was 0% (inactive). The values for the response in experiment [10] and in experiment [12] were -17.4% (inactive) and -1.82% (inactive), respectively. In addition, the binding (% of control) in experiment [13] is 104% (inactive). For the same compound, in experiment [14], the efflux inhibition (fraction of control) is 0.09 (inactive). Further, the differentiation response in experiment [16] was -9.83% (inactive).
`COc1ccc2oc(=O)c(C(=O)Nc3ccccc3-c3ccccc3)cc2c1`: in [1], the percent of DMSO control GFP was 101% (inactive). Moreover, the values for the GFP response vs DMSO in experiment [2] and in experiment [4] were 104% (inactive) and 97.1% (inactive), respectively. Moreover, the percent response of DMSO control in experiment [3] is 99% (inactive). The GFP response, % of DMSO in [5] is 113% (inactive). In experiment [6], this compound displayed a double positive events of 64.5%. Besides, the vesicle binding response in experiment [6] is 167% (inactive). Further, the inhibition in [7] is 2.29% (inactive); in [11], 85% (active); in experiment [15] it was 6% (inactive). Further, in [8], the superoxide response (% of plate) was 94.6% (inactive). The aptamer binding inhibition in experiment [9] is 4% (inactive). The figures for the response in [10] and in experiment [12] were 13.6% (inactive) and -7.05% (inactive), respectively. Moreover, the binding (% of control) in [13] is 97.4% (inactive). In [14], the efflux inhibition (fraction of control) is 0 (inactive). Also, the differentiation response in [16] is -8.93% (inactive).

(Values after PubChem BioAssay.)
